Earlier results in PubChem BioAssay AID977611.
Structures can show the parent of a compound that is named as a salt. Hit rate of the full screen: of about 3,900 compounds, about 3,900 (100%) were called active. Cut-off not given; nearly all actives show Kd up to about 4200 µM. The set was probably picked from earlier hits. The list shows a part of the results. Bridge positions count the residues as written; N and C are the ends. Where a SMILES comes first, the peptide text is derived from it. Non-standard residues stand in square brackets, D forms with d. Residues, ends and D or L forms follow the SMILES beside them. Peptide text beside a SMILES is read from it. [ ]: non-standard residue; d: D form. * marks the point of attachment. Orn(CH(NH2)2) = NC(N)NCCC[C@H](N)C(=O)O; Tfa = O=C(C(F)(F)F)*

Assay: PubChem AID 977611
Settings: PDB protein-ligand complexes, literature Kd

CO[C@H]1O[C@H](CO)[C@@H](O)[C@H](O)[C@@H]1S[C@H]1O[C@H](CO)[C@@H](O)[C@H](O)[C@@H]1O
Kd (protein: MANNOSYL-OLIGOSACCHARIDE 1,2-ALPHA-MANNOSIDASE, PDB entry 4ayp): 0.755 µM (active)

OC[C@H]1O[C@@H](O)[C@H](O)[C@@H](O)[C@@H]1S[C@@H]1O[C@@H](CO[P+](O)(O)O)[C@@H](O)[C@H](O)[C@H]1O
Kd (protein: 6-phospho-beta-glucosidase, PDB entry 4ipn): 409 µM (active)

O[C@@H]1[C@H](O)[C@@H](CO[P+](O)(O)O)O[C@@H]1O
Kd (protein: Transcriptional regulator LsrR, PDB entry 4l5j): 1000 µM (active) | Kd (protein: Transcriptional regulator LsrR, PDB entry 4l51): 995 µM (active)

O=C1OC[C@@H](O[C@@H]2OC[C@@H](O[C@@H]3OC[C@@H](O)[C@H](O)[C@H]3O)[C@H](O)[C@H]2O)[C@H](O)[C@H]1O
Kd (protein: Selenomethionine XBP1, PDB entry 4g68): 0.012 µM (active)

CC(C)[C@@H]1NC(=O)[C@H](Cc2c[nH]cn2)NC(=O)[C@H](Cc2ccc(O)cc2)NC(=O)[C@H]([C@@H](C)O)NC(=O)[C@H](Cc2c[nH]cn2)NC(=O)[C@H](Cc2ccc(O)cc2)NC(=O)CSC[C@@H](C(N)=O)NC(=O)[C@H](Cc2ccc(O)cc2)NC(=O)[C@H](Cc2ccc(O)cc2)NC(=O)[C@H](CC(N)=O)NC(=O)[C@H]([C@@H](C)O)NC(=O)[C@H](CCCN=C(N)N)NC(=O)[C@H](CCCN=C(N)N)NC(=O)[C@H](CCCCNC(=O)C(F)(F)F)NC1=O ({CH2CO}-YHTYHVK(Tfa)RRTNYYC-NH2; thioether N-14)
Kd (protein: NAD-dependent protein deacetylase sirtuin-2, SIRT2, PDB entry 4l3o): 1 µM (active)

Cc1noc(C)c1-c1ccc(-c2[nH]c3cncc[n+]3c2NC(C)(C)C)cc1
Kd (protein: Bromodomain-containing protein 4 BRD4, PDB entry 4wiv): 0.55 µM (active)

CC(=O)N[C@@H](CO)C(=O)N[C@@H](Cc1cnc[nH]1)C(=O)N[C@H](C(=O)N[C@@H](C)C(=O)N[C@H](C(=O)N[C@@H](CCC(=O)O)C(=O)N[C@@H](CC(N)=O)C(=O)N[C@@H](C)C(=O)N[C@@H](CC(C)C)C(=O)O)C(C)C)C(C)C
Kd (protein: HLA class I histocompatibility antigen, B-39 alpha chain, PDB entry 4o2c): 0.01 µM (active)

CC(=O)N[C@@H](Cc1ccccc1)C(=O)N[C@@H](Cc1cnc[nH]1)C(=O)N[C@H](C(=O)N[C@@H](C)C(N)=O)[C@@H](C)O (Ac-FHTA-NH2)
Kd (protein: DNA REPAIR AND RECOMBINATION PROTEIN RADA, PDB entry 4b3b): 250 µM (active)

CC(C)[C@H](N)C(=O)N[C@@H](CCC(=O)O)C(=O)N[C@@H](CCC(N)=O)C(=O)N[C@@H](Cc1cnc[nH]1)C(=O)N[C@@H](Cc1cnc[nH]1)C(=O)N[C@@H](CCCNC(N)N)C(=O)N[C@@H](CCCNC(N)N)C(=O)N[C@H](C(=O)N[C@@H](CC(=O)O)C(=O)N[C@@H](CC(N)=O)C(=O)N[C@@H](CC(=O)O)C(=O)O)[C@@H](C)O (H-VEQHH[Orn(CH(NH2)2)][Orn(CH(NH2)2)]TDND-OH)
Kd (protein: 13F6-1-2 Fab fragment heavy chain, PDB entry 2qhr): 0.041 µM (active)

CC[C@H](C)[C@H](NC(=O)[C@H](CCC(=O)O)NC(=O)[C@H](Cc1cnc[nH]1)NC(=O)[C@@H](NC(=O)[C@@H](NC(=O)[C@H](CO)NC(C)=O)[C@@H](C)O)C(C)C)C(=O)N[C@@H](CC(C)C)C(=O)N[C@@H](CO)C(=O)N[C@@H](CCCCN)C(=O)N[C@@H](CC(C)C)C(=O)N[C@@H](CO)C(=O)O (Ac-STVHEILSKLS-OH)
Kd (protein: S100A10, PDB entry 1bt6): 2 µM (active)

CC(=O)NCC(=O)N[C@@H](CO)C(=O)N[C@@H](C)C(=O)N[C@@H](CCCNC(N)N)C(=O)N[C@@H](C)C(=O)N[C@@H](CCC(=O)O)C(=O)N[C@H](C(=O)N[C@@H](Cc1cnc[nH]1)C(=O)N[C@@H](CC(C)C)C(=O)O)C(C)C (Ac-GSA[Orn(CH(NH2)2)]AEVHL-OH)
Kd (protein: WD repeat-containing protein 5, PDB entry 3eg6): 1.7 µM (active)

CC(C)[C@H](NC(=O)[C@H](CCC(=O)O)NC(=O)[C@H](C)NC(=O)[C@H](CCCNC(N)N)NC(=O)[C@H](C)N)C(=O)N[C@@H](Cc1cnc[nH]1)C(=O)O (H-A[Orn(CH(NH2)2)]AEVH-OH)
Kd (protein: WD repeat-containing protein 5, PDB entry 3emh): 0.14 µM (active)

CC[C@H](C)[C@H](NC(=O)[C@H](CC(C)C)NC(=O)[C@H](CCCCN)NC(=O)[C@H](CCC(N)=O)NC(=O)[C@@H](N)CCC(=O)O)C(=O)N[C@@H](CO)C(=O)N[C@@H](CCC(=O)O)C(=O)N[C@@H](CCC(=O)O)C(=O)N[C@@H](CC(=O)O)C(=O)N[C@@H](CC(C)C)C(=O)N[C@@H](CC(N)=O)C(=O)O (H-EQKLISEEDLN-OH)
Kd (protein: Monoclonal anti-c-myc antibody 9E10, PDB entry 2or9): 0.5 µM (active)

H-SEAAASTAVVIA-OH
Kd (protein: human antithrombin, PDB entry 1br8): 18 µM (active)

CC[C@H](C)[C@H](NC(=O)[C@H](CCC(=O)O)NC(=O)[C@H](C)NC(=O)[C@H](CCC(N)=O)NC(=O)[C@H](CO)NC(=O)[C@H](CC(C)C)NC(=O)[C@@H](NC(=O)[C@@H](N)CO)[C@@H](C)CC)C(=O)N[C@@H](CC(=O)O)C(=O)N[C@@H](C)C(=O)N[C@@H](CC(C)C)C(=O)N[C@@H](CC(C)C)C(=O)N[C@@H](CC(N)=O)C(=O)O (H-SILSQAEIDALLN-OH)
Kd (protein: double mutant Chemotaxis protein cheYD13K Y106W, PDB entry 1u8t): 55 µM (active)

Cn1c(CNc2ccc(C(=N)N)cc2)nc2cc(C(=O)N(CCC(=O)O)c3ccccn3)ccc21
Kd (protein: humanized anti dabigatran Fab, PDB entry 4jn2): 2.1e-06 µM (active)
